In PubChem BioAssay:
Active and inactive are the calls of the source.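 How the source made its calls, unless noted: active means visually confirmed hit in the image check and inhibition above 20%; inconclusive means visually confirmed hit but inhibition not above 20%; inactive means no visual hit in the image check.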

Legend:
[1] = inhibitors of TNFa-induced NFkB p65 translocation, primary screen, imaging, HUVEC, MLSMR starter and 10KST1 sets (AID 438;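 active means inhibition above 20% together with a positive visual image hit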;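 further: compound added about 3h40 before a 20 min TNFalpha stimulation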;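 on inhibition: signal is the nuclear over cytoplasmic p65 intensity ratio per well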); settings: HUVEC TNFa-induced p65 nuclear translocation; cell count: measured here: nuclei count (cytotoxicity indicator), at 2.08 µM; inhibition: at 2 µM, stronger effect = higher value, 0% TNFa-plus-vehicle, 100% no-TNFa wells
[2] = reduction of polyQ htt aggregates in cells – imaging, exon1htt(103Q)mCFP cells, high-content imaging, primary screen (AID 483;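 active means visual image review flags a hit and inhibition of aggregation exceeds 20%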;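 further: compound exposure lasted 3 days before fixation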;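 on nuclei count: percent of the per-plate median nuclei count of sample wells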); settings: exon1htt(103Q)mCFP cell line, aggregate imaging, at 2 µM; inhibition of aggregation: stronger effect = higher value; nuclei count: measured here: cell count, toxicity
[3] = endothelial E-selectin expression blockers – imaging, HUVEC, immunofluorescence, MLSMR starter and 10KST1 sets, primary screen (AID 487); settings: HUVEC TNFalpha-induced E-selectin immunofluorescence imaging, at 2 µM; inhibition: stronger effect = higher value; nuclei count: measured here: cell number, toxicity;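 on inhibition: signal is fraction of cell area covered by stained E-selectin grains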;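 on nuclei count: 100% = median nuclei count of all wells on the same plate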
[4] = target: Voltage-gated potassium channel subunit beta-2 (Rattus norvegicus) (UniProt P62483); test: inhibitors of rat Kvbeta2 reductase activity – biochemical, NADPH fluorescence, primary screen (AID 622;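 active means fluorescence slope higher than the sample average by over 3 SD, cut at about -0.22 in these data, passing the limit was not always enough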;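 further: slope of raw intensity against log time taken from 70 to 1610 s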); settings: recombinant KvBeta, 4-cyanobenzaldehyde reduction, at 10 µM, stronger effect = higher value
Sequence of Voltage-gated potassium channel subunit beta-2 (Rattus norvegicus) (P62483 whole entry, looked up): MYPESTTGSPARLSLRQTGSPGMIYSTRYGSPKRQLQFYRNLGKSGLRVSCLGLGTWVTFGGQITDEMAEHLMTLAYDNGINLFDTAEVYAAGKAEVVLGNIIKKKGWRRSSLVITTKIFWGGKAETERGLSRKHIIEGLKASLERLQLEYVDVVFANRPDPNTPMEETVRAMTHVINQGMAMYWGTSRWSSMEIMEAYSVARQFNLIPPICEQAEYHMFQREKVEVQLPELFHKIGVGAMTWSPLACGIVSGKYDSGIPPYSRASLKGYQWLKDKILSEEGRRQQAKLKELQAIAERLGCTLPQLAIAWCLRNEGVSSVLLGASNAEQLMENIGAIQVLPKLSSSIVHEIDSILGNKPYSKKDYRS

[5] = target: Voltage-gated potassium channel subunit beta-2 (Rattus norvegicus) (UniProt P62483); test: enhancers of rat Kvbeta2 NADPH turnover – biochemical, NADPH fluorescence, primary screen (AID 623;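 active means NADPH fluorescence slope more negative than the mean of all samples by about 3 SD, 99.7% confidence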;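 further: fluorescence intensity change per second fitted from 20 to 320 s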); settings: Recombinant KvBeta, NADPH fluorescence decrease slope, 10 min; at 10 µM; stronger effect = lower value
[6] = target: Alpha-2C adrenergic receptor (Homo sapiens) (UniProt P18825); test: compounds altering alpha2C-coupled GIRK flux – cell-based, HEK293 alpha2C/GIRK1/2, thallium flux, primary screen (AID 624;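 active means fluorescence slope after compound addition differing from the mean of all screened samples at 99.7% confidence, in either direction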;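 further: slope of fluorescence ratio to pre-addition baseline per second over 15 to 24 s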); settings: thallium flux BTC fluorescence, at 10 µM, actives lie on both sides
Sequence of Alpha-2C adrenergic receptor (Homo sapiens) (P18825 whole entry, looked up): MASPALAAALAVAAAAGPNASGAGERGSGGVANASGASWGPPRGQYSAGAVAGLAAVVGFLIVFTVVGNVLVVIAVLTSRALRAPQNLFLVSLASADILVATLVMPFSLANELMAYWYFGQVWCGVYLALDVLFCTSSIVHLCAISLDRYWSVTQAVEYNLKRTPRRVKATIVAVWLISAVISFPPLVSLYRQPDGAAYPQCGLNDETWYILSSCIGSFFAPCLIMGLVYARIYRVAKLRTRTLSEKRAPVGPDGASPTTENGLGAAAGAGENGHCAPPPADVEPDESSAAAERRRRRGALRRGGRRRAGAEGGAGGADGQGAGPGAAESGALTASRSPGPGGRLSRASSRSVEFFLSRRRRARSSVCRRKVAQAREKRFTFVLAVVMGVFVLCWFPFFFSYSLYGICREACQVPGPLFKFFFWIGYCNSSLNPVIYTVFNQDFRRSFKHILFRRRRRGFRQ

[7] = blockers of RIG-like receptor reporter activation – cell-based, Sendai virus stimulus, luciferase, 10K MLSCN set, TLR/RLR signaling modifier project, primary screen (AID 602276;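 active means inhibition at or above 50% at 10 µM; inactive means inhibition below 50%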;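 further: firefly luciferase from ISG56 promoter only with Renilla not read in this screen; 0% = Sendai virus plus DMSO and 100% = medium plus DMSO without virus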); settings: HEK293 RL24 IRF3 luciferase reporter, at 10 µM, stronger effect = higher value
[8] = TLR3 IRF3 reporter activation blockers – cell-based, poly I:C stimulus, luciferase, 10K MLSCN set, primary screen (AID 602277;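 active means inhibition of the reporter signal at or above 50%; inactive means inhibition below 50%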); settings: HEK293-TLR3 RL24 IRF3 luciferase reporter, at 10 µM, stronger effect = higher value

Compound: COc1ccc(CC(=O)NCc2nnc(SCC(=O)Nc3nccs3)n2-c2ccccc2)cc1
- cell count [1]: 640
- inhibition [1]: 5.8% (inactive)
- inhibition of aggregation [2]: 17.6% (inactive)
- nuclei count [2]: 98.3%
- inhibition [3]: -36.8% (inactive)
- nuclei count [3]: 122%
- fluorescence slope [4]: -0.558 (inactive)
- NADPH fluorescence slope [5]: -2.9e-05 (inactive)
- slope [6]: 0.00708 (inactive)
- inhibition [7]: 12% (inactive)
- inhibition [8]: 33.9% (inactive)

Compound: CCc1cccc2c(=O)c(C(=O)N3CCCCCC3)c[nH]c12
- cell count [1]: 538
- inhibition [1]: -26.5% (inactive)
- inhibition of aggregation [2]: 7.9% (inactive)
- nuclei count [2]: 87.7%
- inhibition [3]: -31% (inactive)
- nuclei count [3]: 94.3%
- fluorescence slope [4]: -0.513 (inactive)
- NADPH fluorescence slope [5]: -5.1e-05 (inactive)
- slope [6]: 0.0048 (inactive)
- inhibition [7]: 4.31% (inactive)
- inhibition [8]: -4.51% (inactive)

Compound: CCC1CCCCN1C(=O)CSc1nnc(-c2ccco2)o1 (centres undefined)
- cell count [1]: 368
- inhibition [1]: 4.2% (inactive)
- inhibition of aggregation [2]: -17.6% (inactive)
- nuclei count [2]: 100%
- inhibition [3]: -80.6% (inactive)
- nuclei count [3]: 104%
- fluorescence slope [4]: -0.487 (inactive)
- NADPH fluorescence slope [5]: -7.3e-05 (inactive)
- slope [6]: 0.00444 (inactive)
- inhibition [7]: -35.7% (inactive)
- inhibition [8]: -88.3% (inactive)

Compound: O=C(Nc1ccc(N2CCCCC2)cc1)c1ccc(F)cc1
- cell count [1]: 420
- inhibition [1]: 0.3% (inactive)
- inhibition of aggregation [2]: -17.8% (inactive)
- nuclei count [2]: 111%
- inhibition [3]: -134% (inactive)
- nuclei count [3]: 122%
- fluorescence slope [4]: -0.401 (inactive)
- NADPH fluorescence slope [5]: -0.000159 (inactive)
- slope [6]: 0.00518 (inactive)
- inhibition [7]: -44.9% (inactive)
- inhibition [8]: -140% (inactive)

Compound: CCOC(=O)c1c(C)c(C(=O)NCCN2CCOCC2)c(C)n1C
- cell count [1]: 607
- inhibition [1]: -11.6% (inactive)
- inhibition of aggregation [2]: 13% (inactive)
- nuclei count [2]: 88.4%
- inhibition [3]: 1.3% (inactive)
- nuclei count [3]: 103%
- fluorescence slope [4]: -0.496 (inactive)
- NADPH fluorescence slope [5]: -8.5e-05 (inactive)
- slope [6]: 0.00563 (inactive)
- inhibition [7]: 13.6% (inactive)
- inhibition [8]: 22.1% (inactive)

Compound: CCOc1cc(C(=O)Nc2ncccn2)cc(OCC)c1OCC
- cell count [1]: 280
- inhibition [1]: 6.6% (inactive)
- inhibition of aggregation [2]: 38% (active)
- nuclei count [2]: 103%
- inhibition [3]: -193% (inactive)
- nuclei count [3]: 100%
- fluorescence slope [4]: -0.476 (inactive)
- NADPH fluorescence slope [5]: -2.8e-05 (inactive)
- slope [6]: 0.0062 (inactive)
- inhibition [7]: 8.28% (inactive)
- inhibition [8]: 27.2% (inactive)

Compound: O=c1c[n+]([O-])c2ccccc2n1OCc1c(F)cccc1F
- cell count [1]: 744
- inhibition [1]: -6% (inactive)
- inhibition of aggregation [2]: -13.7% (inactive)
- nuclei count [2]: 87.6%
- inhibition [3]: -236% (inactive)
- nuclei count [3]: 110%
- fluorescence slope [4]: -0.425 (inactive)
- NADPH fluorescence slope [5]: -2.4e-05 (inactive)
- slope [6]: 0.00594 (inactive)
- inhibition [7]: 18% (inactive)
- inhibition [8]: 24.8% (inactive)

Compound: Cn1c(=O)c2c(nc(CN3CCCCC3)n2CCc2ccccc2)n(C)c1=O
- cell count [1]: 363
- inhibition [1]: -1% (inactive)
- inhibition of aggregation [2]: -29.9% (inactive)
- nuclei count [2]: 79%
- inhibition [3]: -3.5% (inactive)
- nuclei count [3]: 158%
- fluorescence slope [4]: -0.572 (inactive)
- NADPH fluorescence slope [5]: -1.3e-05 (inactive)
- slope [6]: 0.00323 (inactive)
- inhibition [7]: -6.67% (inactive)
- inhibition [8]: -8.47% (inactive)

Compound: Cc1ccc(Cn2ccc(NC(=O)c3cc(-c4cccs4)on3)n2)cc1
- cell count [1]: 407
- inhibition [1]: 0.9% (inactive)
- inhibition of aggregation [2]: -11.4% (inactive)
- nuclei count [2]: 96.9%
- inhibition [3]: -33.4% (inactive)
- nuclei count [3]: 99.3%
- fluorescence slope [4]: -0.493 (inactive)
- NADPH fluorescence slope [5]: -1.8e-05 (inactive)
- slope [6]: 0.00693 (inactive)
- inhibition [7]: -3.96% (inactive)
- inhibition [8]: -7.39% (inactive)

Compound: COC(=O)CC1SCCNC1=O (centres undefined)
- cell count [1]: 308
- inhibition [1]: 0.8% (inactive)
- inhibition of aggregation [2]: -7.1% (inactive)
- nuclei count [2]: 97.9%
- inhibition [3]: 38.9% (inactive)
- nuclei count [3]: 98.8%
- fluorescence slope [4]: -0.552 (inactive)
- NADPH fluorescence slope [5]: 2e-05 (inactive)
- slope [6]: 0.00463 (inactive)
- inhibition [7]: 0.969% (inactive)
- inhibition [8]: -5.15% (inactive)

Compound: CCOC(=O)c1nnc(-c2ccccc2)o1
- cell count [1]: 620
- inhibition [1]: 2.2% (inactive)
- inhibition of aggregation [2]: -2.9% (inactive)
- nuclei count [2]: 114%
- inhibition [3]: -14.5% (inactive)
- nuclei count [3]: 89.7%
- fluorescence slope [4]: -0.592 (inactive)
- NADPH fluorescence slope [5]: -3.3e-05 (inactive)
- slope [6]: 0.00603 (inactive)
- inhibition [7]: 17.6% (inactive)
- inhibition [8]: -1.89% (inactive)

Compound: CCOc1nc(OCC)nc(N2CCC(C)CC2)n1
- cell count [1]: 499
- inhibition [1]: 9.1% (inactive)
- inhibition of aggregation [2]: 5.9% (inactive)
- nuclei count [2]: 106%
- inhibition [3]: -118% (inactive)
- nuclei count [3]: 138%
- fluorescence slope [4]: -0.242 (inactive)
- NADPH fluorescence slope [5]: -3.2e-05 (inactive)
- slope [6]: 0.005 (inactive)
- inhibition [7]: 16.6% (inactive)
- inhibition [8]: 20.5% (inactive)

Compound: Cn1c(=O)c2c(nc(CN3CCCCC3)n2CCCc2ccccc2)n(C)c1=O
- cell count [1]: 431
- inhibition [1]: 10.1% (inactive)
- inhibition of aggregation [2]: -30.7% (inactive)
- nuclei count [2]: 102%
- inhibition [3]: 38.4% (inactive)
- nuclei count [3]: 102%
- fluorescence slope [4]: -0.46 (inactive)
- NADPH fluorescence slope [5]: -9.8e-06 (inactive)
- slope [6]: 0.00664 (inactive)
- inhibition [7]: 15.4% (inactive)
- inhibition [8]: 44.7% (inactive)

Compound: CCn1c(SCC(=O)Nc2cc(C)ccc2C)nc2c(c1=O)SC(C)C2 (centres undefined)
- cell count [1]: 680
- inhibition [1]: -8.2% (inactive)
- inhibition of aggregation [2]: -17.3% (inactive)
- nuclei count [2]: 98%
- inhibition [3]: -39.2% (inactive)
- nuclei count [3]: 110%
- fluorescence slope [4]: -0.584 (inactive)
- NADPH fluorescence slope [5]: -2.9e-05 (inactive)
- slope [6]: 0.0063 (inactive)
- inhibition [7]: -13.9% (inactive)
- inhibition [8]: 2.03% (inactive)
